IL1B secr inh: blocks inflammasome-driven IL-1 beta release. 360,000 tested, 4.7% active. THP-1 LPS/ATP IL-1B secretion, AlphaLISA, 16 h; stronger effect = lower value. activity change, % at 57.5 µM; in the data active = activity change below about -50%; inconclusive = mostly about -30% to -49%
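Secreted IL-1B measured by AlphaLISA bead assay after 16 h compound exposure of THP-1 cells; compounds (final up to 57.5 uM) added 1 h before LPS (250 ng/mL) and ATP (1.25 mM) stimulation; lower signal means less secretion.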
Giardia killer: kills Giardia lamblia | AID 540267 | 340,000 tested, 0.15% active | activity change, % at 7.66 µM, hits read low | Giardia lamblia trophozoite viability; in the data active = activity change below about -80%; inconclusive = between about -30% and that limit;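 also: parasites exposed to compound for two days anaerobically before the ATP read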
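Compounds were tested on trophozoites seeded at 100 cells/well and held 48 hrs at 37 deg C anaerobically. An ATP-based luminescent kit measured the remaining live cells.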
TDP1 cell CPT: DT40-hTDP1 cell growth loss with CPT; chicken DT40 Tdp1-/-;hTDP1 cells + 20 nM CPT, ATP luminescence, 48 h; Potency, µM (doses to about 46.2 µM), without a hit: at the top dose activity change, negative = growth inhibition, usual class: inhibitors; 420,000 tested, 12% active; also: potency is read from the fitted curve at half-maximal effect; nearly all actives have a fitted effect of over 55% in size
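Cell growth measured by CellTiter-Glo luminescence after a minimum 48 h, 37 C compound exposure with 20 nM CPT in Tdp1-knockout DT40 cells stably expressing hTDP1, seeded 400/well; qHTS titration format.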
TDP1 inh: blocks human tyrosyl-DNA phosphodiesterase 1 | Q9NUW8 | recombinant TDP1, AlphaScreen DNA substrate cleavage | Potency, µM (top dose mostly 130 µM), without a hit: at the top dose activity change, negative = inhibition, most hits filed as inhibitors | 350,000 tested, 0.28% active | AID 485290; also: potency is read from the fitted curve at half-maximal effect; nearly all actives have a fitted effect of over 40% in size
Target sequence (Q9NUW8 whole entry, looked up): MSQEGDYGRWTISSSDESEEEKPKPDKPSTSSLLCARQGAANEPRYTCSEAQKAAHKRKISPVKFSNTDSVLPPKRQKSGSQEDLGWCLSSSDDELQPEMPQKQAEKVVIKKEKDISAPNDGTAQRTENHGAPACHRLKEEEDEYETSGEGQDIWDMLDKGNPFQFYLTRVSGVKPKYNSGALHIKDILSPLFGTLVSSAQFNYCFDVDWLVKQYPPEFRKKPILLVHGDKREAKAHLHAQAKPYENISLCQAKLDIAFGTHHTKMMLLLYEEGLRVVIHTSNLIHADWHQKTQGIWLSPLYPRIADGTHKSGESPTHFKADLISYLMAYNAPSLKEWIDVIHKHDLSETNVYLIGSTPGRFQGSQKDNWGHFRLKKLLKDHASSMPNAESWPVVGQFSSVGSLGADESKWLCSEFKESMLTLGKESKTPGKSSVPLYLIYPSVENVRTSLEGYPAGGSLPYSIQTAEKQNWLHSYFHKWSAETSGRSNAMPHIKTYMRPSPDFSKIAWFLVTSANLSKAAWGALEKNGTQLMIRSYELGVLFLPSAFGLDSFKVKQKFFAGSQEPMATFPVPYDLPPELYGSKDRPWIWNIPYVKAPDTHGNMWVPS
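Tdp1 1 nM final; 15 min RT w/ cpd; substrate 15 nM, 5 min; beads 10 ug/ml, 10 min; AlphaScreen read. Neg ctrl: no enzyme.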
ELG1 repair inh: blocks ELG1-dependent DNA repair in HEK293T cells; 330,000 tested, 2.3% active; HEK293T ELG1-luciferase reporter, luminescence, 16 h; DNA damage induced by 5-fluorouridine; Potency, µM (top dose mostly 46.1 µM), inactives show at the highest dose activity change, negative = inhibition, usual class: inhibitors; AID 504467; also: potency is read from the fitted curve at half-maximal effect; nearly all actives have a fitted effect of over 55% in size
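Reporter activity after DNA damage by 5-fluorouridine is monitored. Compound-treated cells incubate 16 hr at 37 °C, then ONE-Glo is added for 30 min before luminescence reading.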
TDP1 cell noCPT: qHTS for Inhibitors of human tyrosyl-DNA phosphodiesterase 1 (TDP1): qHTS in cells in absence of CPT | DT40 Tdp1-/- hTDP1 cells, no CPT, ATP luminescence, 48 h | Potency, µM (highest dose often 46.2 µM), for inactives: at the highest dose activity change, negative = growth inhibition, most hits filed as inhibitors | 420,000 tested, 15% active; also: potency is read from the fitted curve at half-maximal effect; nearly all actives have a fitted effect of over 55% in size
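Compound effects on proliferation are scored in DT40 Tdp1-/-;hTDP1 cells in the absence of CPT. ATP levels (CellTiter-Glo luminescence) are recorded after a ≥48 hr, 37 °C incubation.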
* hit, by the source's call; ? = inconclusive; . = not tested or not shown; [ ] = another dose, or the depositor's remark. Compounds with a hit are over-represented: about 19% of the library has one in this group of screens. Unless noted, calls follow the shape of the dose curve; as a rule, active = well fitted curve in the direction sought with a large enough effect; inconclusive = small, poorly fitted or top-dose-only effect, or another doubt; inactive = no such curve, though single readings can be large; an effect the other way counts as inactive or inconclusive. % is scaled to controls: 0 for no effect and ±100 for the full control effect.

SMILES	IL1B secr inh	Giardia killer	TDP1 cell CPT	TDP1 inh	ELG1 repair inh	TDP1 cell noCPT
COc1ccc(NC(=O)CN2C(=O)C(C)Oc3ccccc32)c(OC)c1 (centres undefined)	-10	3	-9%	6%	0%	?
CNCc1ccc(OCc2ccccc2)c(OC)c1	-14	3	-20%	6%	?	-11%
CCN(C(=O)CSc1nc(-c2ccc(C(C)C)cc2)no1)c1ccccc1	.	.	15µM*	3%	.	?
CCN(CCCNC(=O)CSc1cc(=O)n(CC)c2ccccc12)c1ccccc1	.	.	?	7%	.	?
CC(C)(C)c1nc2ccc(Cl)cn2c1CC1CCCCC1	30	.	?	.	.	?
CCOc1ccc(CNc2nc3ccccc3n2CCN2CCOCC2)cc1	19	43	?	4%	-8%	21µM*
Cc1cc(C)cc(N(C(=O)c2ccc(Br)o2)C2C=CS(=O)(=O)C2)c1 (centres undefined)	-9	17	-1%	0%	-14%	?
CCSc1ncc(Cl)c(C(=O)N(Cc2ccc(N(C)C)cc2)C2CCS(=O)(=O)C2)n1 (centres undefined)	4	-8	?	4%	?	-21%
COc1ccc(CCCc2nnc(SCC(=O)Nc3ccc(C)cc3)o2)cc1C	.	.	7%	5%	.	2%
CCOC(=O)CSc1nc2ccccc2c(=O)n1CC	5	-26	-4%	7%	11%	7%
COc1ccc(C(CNC(=O)c2ccc(NS(=O)(=O)c3cccc([N+](=O)[O-])c3)cc2)N2CCOCC2)cc1 (centres undefined)	9	18	8%	4%	8%	-10%
O=c1c2ccccc2nnn1CSc1ncnc2ccccc12	-81*	-10	?	-3%	11%	?
Cc1ccc(Cl)cc1N(C)C(=O)Cn1ncc2c([nH]c3ccccc32)c1=O	-6	4	-21%	0%	-3%	-19%
COCCCNC(=O)c1cc(Cc2ccccc2)sc1N	24	.	?	.	.	?
CCn1c(NC(=O)c2cccc(Cn3cc(Cl)cn3)c2)nc2ccccc21	36	-23	15µM*	8%	?	15µM*
COCCN(Cc1cccs1)S(=O)(=O)c1cc(-c2cc(C)no2)ccc1C	.	.	?	-5%	.	21µM*
CN(C)c1cc[n+](CC(=O)Nc2ccc(OC(F)F)cc2)cc1	-12	-13	23µM*	3%	0%	15µM*
Nc1[nH]c(C(=O)c2ccccc2)c(-c2ccccc2Br)c1C(=O)NCc1ccc(-c2ccccc2)cc1	-23	.	23µM*	.	.	12µM*
CC(C)[C@H]1COC(NC2=N[C@@H](C(C)C)CO2)=N1	0	?	7%	.	10%	-26%
CCn1c(=O)cc(OCC(=O)N2CCN(c3ccc(OC)cc3)CC2)c2ccccc21	.	.	21µM*	3%	.	-92%
CC(C)(C)Cc1c(-c2cccc(Cl)c2)nc2ccc(Cl)cn12	-20	.	?	.	.	?
Cc1ccc(S(=O)(=O)N/N=C/c2ccc(OCC(=O)NC(C)C)cc2)cc1	7	-3	-14%	.	.	-17%
CCCCn1nnnc1C(c1ccccc1)N1CCN(c2ccc(C)cc2)CC1 (centres undefined)	-27	.	?	.	.	18µM*
O=C1CCCc2[nH]c3cccc(/C(=C/c4ccccc4)c4ccccc4)c3c21	-1	-16	?	.	-2%	18µM*
O=C(C1CCN(c2nnc(N3CCCC3=O)s2)CC1)N1CCN(c2cccc(C(F)(F)F)c2)CC1	36	4	8.2µM*	3%	?	1.8µM*
SMILES	IL1B secr inh	Giardia killer	TDP1 cell CPT	TDP1 inh	ELG1 repair inh	TDP1 cell noCPT
Cc1ccc2ccc[n+](Cc3ccccc3)c2c1	20	19	16µM*	1%	5%	9.2µM*
CC1CCCC=CC2CC(OC(=O)CN(C)C)CC2C(O)C=CC(=O)O1 (centres undefined)	0	4	0.92µM*	.	.	1µM*
O=C(CN1CCN(Cc2ccc3c(c2)OCO3)CC1)Nc1cc(S(=O)(=O)N2CCCC2)ccc1Cl	-3	-5	?	4%	?	16µM*
CCOc1ccccc1CNC(=O)Cn1ccc2cc(S(=O)(=O)N3CCCCCC3)ccc21	?	29	8.2µM*	1%	-29%	2.9µM*
CC1CN(Cc2nnc(-c3ccccc3)o2)CC(C)O1 (centres undefined)	33	2	3%	-4%	18%	-2%
Cc1cccc(NC(=S)NNc2cccc(Cl)c2)c1	-9	-3	16µM*	-5%[0.0935 µM]	0%	18µM*
O=C(/C=C\c1ccco1)NC(=S)Nc1ccccc1O	-10	-9	18µM*	3%	?	?
O=C(Nc1ccc(S(=O)(=O)N2CCOCC2)cc1)c1cc([N+](=O)[O-])ccc1Cl	21	5	16µM*	4%	?	?
COc1ccc(NS(=O)(=O)c2cccc(C(=O)N/N=C/c3cn(-c4ccccc4)nc3-c3ccccc3)c2)cc1	?	2	16µM*	5%	24%	?
COc1ccc(NC(=O)Nc2cccs2)cn1	-6	?	13µM*	.	?	18µM*
Cc1nc([N+](=O)[O-])cn1CC(=O)c1ccc(F)cc1	13	?	-4%	.	-4%	-20%
O=[N+]([O-])c1ccc(CSC2=NCCS2)cc1	-4	-3	6%	.	19%	2%
C[C@@H]1NC(=O)N(CCCn2ccnc2)C1=O	17	-28	7%	.	-2%	2%
C=C(C)COc1ccc(C2NC(=O)c3ccccc3O2)cc1OCC (centres undefined)	2	6	8%	.	0%	-7%
CCc1ccc(-c2cc(C(F)(F)F)n3nc(C(=O)Nc4cnn(Cc5ccc(C)cc5)c4)cc3n2)s1	-27	2	5µM*	-1%	?	5µM*
CCCCn1c(N)c(N(CCOC)C(=O)c2ccc(S(=O)(=O)N3CCCCC3)cc2)c(=O)[nH]c1=O	0	7	-3%	-8%[0.505 µM]	28%	-18%
CC(C)n1c(/N=C/c2c[nH]c3ccccc23)nc2ccccc21	0	2	?	6%	0%	-26%
COC(=O)C1=C(C)NC(C)=C([N+](=O)[O-])[C@H]1c1ccccc1C(F)(F)F	.	.	?	11%	.	11µM*
Cc1ccc(S(=O)(=O)N2CCOCC2)cc1NC(=O)COC(=O)Cc1ccccc1	-3	4	7%	0%	13%	-18%
